# From PubChem BioAssay AID1159580 (chemical genetic matrix, 2015)
# Several values for one entry are separate records, joined by “and”; a condition that tells them apart may be missing. Equal values may be shown once. In all, about 5,500 compounds went through this assay and about 2,000 (36%) were called active. Another 18% or so got no clear call; they are omitted. This is one part of the list. A number with no mark means an inactive call. Rule as the data show it: active = normalized growth mostly below about 0.91 (no sharp cut-off); inconclusive = no clear call, values can overlap the other calls; inactive = mostly above about 0.92.
# Test: chemical genetic growth profiling, strain panel (AID 1159580);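 also: tested at 20 µM; growth read once vehicle control cultures reached saturation at 30 °C; 1 = growth at the plate median or of vehicle wells; lower values mean less growth of the strain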
# Conditions: S. cerevisiae deletion strains, growth OD
compound,measurement,setting,value
CC(C)=CCCC1(C)C=Cc2c(O)c3c(c(CC=C(C)C)c2O1)OC12C(=CC4CC1C(C)(C)OC2(C/C=C(\C)C(N)=O)C4=O)C3=O (stereo unspecified),normalized growth,"locus YBR021W, strain FUR4, hits give low values",0.922
same,normalized growth,"locus YBR229C, strain ROT2, hits give low values",1
same,normalized growth,"locus YCL029C, strain bik1, hits give low values",0.977
same,normalized growth,"locus YDL035C, strain GPR1, hits give low values",0.932
same,normalized growth,"locus YDL074C, strain BRE1, hits give low values",0.899
same,normalized growth,"locus YDL101C, strain DUN1, hits give low values",0.96
same,normalized growth,"locus YDL134C, strain PPH21, hits give low values",0.914
same,normalized growth,"locus YDL185W, strain tfp1, hits give low values",0.996
same,normalized growth,"locus YDL192W, strain arf1, hits give low values",0.913 (active)
same,normalized growth,"locus YDR101C, strain arx1, hits give low values",0.958
same,normalized growth,"locus YDR150W, strain NUM1, hits give low values",1
same,normalized growth,"locus YDR162C, strain NBP2, hits give low values",0.92
same,normalized growth,"locus YDR318W, strain mcm21, hits give low values",0.941
same,normalized growth,"locus YDR388W, hits give low values",0.96
same,normalized growth,"locus YDR502C, strain sam2, hits give low values",0.924
same,normalized growth,"locus YEL061C, strain CIN8, hits give low values",0.967
same,normalized growth,"locus YER110C, hits give low values",0.999
same,normalized growth,"locus YER155C, strain BEM2, hits give low values",0.89 (active)
same,normalized growth,"locus YER167W, strain BCK2, hits give low values",0.965
same,normalized growth,"locus YGL078C, strain dbp3, hits give low values",0.963
same,normalized growth,"locus YGL086W, strain mad1, hits give low values",0.947
same,normalized growth,"locus YGL248W, strain PDE1, hits give low values",0.894
same,normalized growth,"locus YGR135W, strain pre9, hits give low values",0.923
same,normalized growth,"locus YGR229C, strain SMI1, hits give low values",0.761 (active)
same,normalized growth,"locus YGR252W, strain gcn5, hits give low values",0.856
same,normalized growth,"locus YHR030C, strain SLT2, hits give low values",0.995 and 0.925
same,normalized growth,"locus YHR079C, strain IRE1 (second series), hits give low values",0.99
same,normalized growth,"locus YHR079C, strain IRE1, hits give low values",0.933
same,normalized growth,"locus YHR094C, strain hxt1, hits give low values",0.995
same,normalized growth,"locus YHR129C, strain ARP1, hits give low values",0.944
same,normalized growth,"locus YHR200W, strain rpn10, hits give low values",0.946
same,normalized growth,"locus YIL066C, strain RNR3, hits give low values",0.878
same,normalized growth,"locus YIL073C, strain SPO22, hits give low values",0.801
same,normalized growth,"locus YIL125W, strain kgd1, hits give low values",0.943
same,normalized growth,"locus YIR030C, strain dcg1, hits give low values",0.959
same,normalized growth,"locus YJL095W, strain BCK1, hits give low values",0.875 and 0.963
same,normalized growth,"locus YJL134W, strain LCB3, hits give low values",1
same,normalized growth,"locus YJL168C, strain set2, hits give low values",0.987
same,normalized growth,"locus YJL187C, strain SWE1 (second series), hits give low values",0.929
same,normalized growth,"locus YJR043C, strain POL32, hits give low values",0.981
same,normalized growth,"locus YJR066W, strain TOR1, hits give low values",0.906
same,normalized growth,"locus YJR075W, strain HOC1, hits give low values",0.944
same,normalized growth,"locus YKL009W, strain mrt4, hits give low values",0.931
same,normalized growth,"locus YKL068W, hits give low values",0.995
same,normalized growth,"locus YKL085W, strain MDH1 (second series), hits give low values",0.99
same,normalized growth,"locus YKL085W, strain MDH1, hits give low values",0.99
same,normalized growth,"locus YKL190W, strain CNB1, hits give low values",0.985
same,normalized growth,"locus YKR001C, strain vps1, hits give low values",0.842 (active)
same,normalized growth,"locus YLR039C, strain RIC1, hits give low values",0.898
same,normalized growth,"locus YLR058C, strain SHM2, hits give low values",0.946
same,normalized growth,"locus YLR102C, strain apc9, hits give low values",1.01
same,normalized growth,"locus YLR113W, strain HOG1, hits give low values",0.852 (active)
same,normalized growth,"locus YLR262C, strain YPT6, hits give low values",0.946
same,normalized growth,"locus YLR268W, strain sec22, hits give low values",0.896
same,normalized growth,"locus YLR330W, strain CHS5, hits give low values",0.95
same,normalized growth,"locus YLR342W, strain FKS1 (second series), hits give low values",0.913
same,normalized growth,"locus YLR371W, strain rom2, hits give low values",0.989
same,normalized growth,"locus YLR418C, strain cdc73, hits give low values",0.699 (active)
same,normalized growth,"locus YML016C, strain PPZ1, hits give low values",0.969
same,normalized growth,"locus YML032C, strain rad52, hits give low values",0.96
same,normalized growth,"locus YML124C, strain tub3, hits give low values",0.985
same,normalized growth,"locus YMR078C, strain ctf18, hits give low values",0.971
same,normalized growth,"locus YMR223W, strain ubp8, hits give low values",0.95
same,normalized growth,"locus YMR263W, strain SAP30, hits give low values",0.968
same,normalized growth,"locus YMR307W, strain GAS1, hits give low values",0.833
same,normalized growth,"locus YNL067W, strain RPL9B, hits give low values",0.951
same,normalized growth,"locus YNL153C, strain GIM3, hits give low values",0.958
same,normalized growth,"locus YNL183C, strain NPR1, hits give low values",0.868
same,normalized growth,"locus YNL233W, strain BNI4, hits give low values",0.915
same,normalized growth,"locus YNL250W, strain rad50, hits give low values",0.983
same,normalized growth,"locus YNL271C, strain bni1, hits give low values",0.993
same,normalized growth,"locus YNL298W, strain CLA4, hits give low values",0.989
same,normalized growth,"locus YNL307C, strain MCK1, hits give low values",0.844 (active)
same,normalized growth,"locus YNL322C, strain KRE1, hits give low values",0.976
same,normalized growth,"locus YNR052C, strain pop2, hits give low values",0.981
same,normalized growth,"locus YOL012C, strain htz1",0.568
same,normalized growth,"locus YOL147C, strain pex11, hits give low values",0.944
same,normalized growth,"locus YOR061W, strain CKA2, hits give low values",0.963
same,normalized growth,"locus YOR069W, strain VPS5, hits give low values",0.99
same,normalized growth,"locus YOR136W, strain idh2, hits give low values",0.98
same,normalized growth,"locus YOR144C, strain elg1, hits give low values",0.987
same,normalized growth,"locus YOR184W, strain ser1, hits give low values",0.872 (active)
same,normalized growth,"locus YOR231W, strain MKK1, hits give low values",0.937
same,normalized growth,"locus YOR316C, strain cot1, hits give low values",0.995
same,normalized growth,"locus YPL055C, strain LGE1, hits give low values",0.866
same,normalized growth,"locus YPL256C, strain CLN2, hits give low values",0.944
same,normalized growth,"locus YPR119W, strain clb2, hits give low values",0.989
same,normalized growth,"locus YPR141C, strain kar3, hits give low values",0.996
same,normalized growth,"locus YPR163C, strain tif3, hits give low values",0.982
same,normalized growth,"locus YPR167C, strain met16, hits give low values",0.958
same,normalized growth,"strain wtn01, hits give low values",0.937
